Assay [1] in a line: sensitizers of A549 cells to miR-34 induction, primary screen, imaging, A549 dox-inducible miR-34, nuclei and caspase counts (AID 1347080). Particulars: A549 miR-34 inducible, Hoechst nuclei count, 48 h.
Assay [2] can be described thus: survival rescue of mitochondrial mutant cells in low glucose, primary screen, MELAS cybrids, Rieske KO mouse fibroblasts, CellTiter-Glo (AID 1508586;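 active = mean z-score across replicates of 1.96 or higher in either the MELAS or the Rieske mutant cell line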;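 also: z relative to plate mean and SD of compound and empty wells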). Background: In ATP-based viability assays light output follows the ATP content of the culture.
The target of assay [3] is NAD(+) hydrolase SARM1 (Homo sapiens) (UniProt Q6SZW1). Briefly: SARM1 TIR NADase inhibitors, cell lysate, NAD-Glo luminescence (AID 1508614;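 active = compound whose remaining NAD level is above about 45 nM, limit read from the data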;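 also: higher remaining NAD means stronger inhibition of SARM1 NADase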). The conditions noted are these: SAM-TIR HEK293T lysate NADase, at 1 µM, stronger effect = higher value.
Sequence of NAD(+) hydrolase SARM1 (Homo sapiens) (Q6SZW1 whole entry, looked up, the tested form may be a part): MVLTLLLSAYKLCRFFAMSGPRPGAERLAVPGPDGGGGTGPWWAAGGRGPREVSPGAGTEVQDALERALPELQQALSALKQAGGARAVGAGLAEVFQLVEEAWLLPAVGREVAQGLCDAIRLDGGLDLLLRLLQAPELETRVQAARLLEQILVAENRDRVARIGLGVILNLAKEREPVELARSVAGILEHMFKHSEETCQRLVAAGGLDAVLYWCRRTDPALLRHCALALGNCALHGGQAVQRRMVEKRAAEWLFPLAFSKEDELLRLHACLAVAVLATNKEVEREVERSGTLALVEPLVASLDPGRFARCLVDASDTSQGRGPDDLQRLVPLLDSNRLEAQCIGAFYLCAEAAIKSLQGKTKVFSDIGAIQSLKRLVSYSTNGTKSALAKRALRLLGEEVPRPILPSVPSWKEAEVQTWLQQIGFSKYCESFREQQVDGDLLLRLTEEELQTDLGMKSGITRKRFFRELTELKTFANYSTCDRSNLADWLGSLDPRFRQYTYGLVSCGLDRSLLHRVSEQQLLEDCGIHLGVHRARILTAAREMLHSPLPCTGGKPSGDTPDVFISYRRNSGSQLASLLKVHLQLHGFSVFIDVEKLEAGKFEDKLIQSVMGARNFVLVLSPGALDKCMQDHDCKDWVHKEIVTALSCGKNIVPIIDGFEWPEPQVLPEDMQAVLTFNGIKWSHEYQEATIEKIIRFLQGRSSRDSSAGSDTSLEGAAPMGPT
Assay [4] has as its target Mitogen-activated protein kinase 7 (Homo sapiens) (UniProt Q13164). Description: ERK5 transactivation activators in reporter cells, primary screen, cell-based, HTS (AID 1508626;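 active = luciferase signal above three times the same-plate solvent-only control wells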;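 also: luciferase driven by Gal4-ERK5 fusion binding five Gal4 sites before minimal TATA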). Particulars: HeLa Gal4-ERK5 transactivation, 18 h, at 5 µM, stronger effect = higher value.
A short description of assay [5]: viability rescue of complex I mutant cybrids, primary screen, cell-based, galactose medium, ATP luminescence (AID 1645843;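 active = z-score of at least 1.8 in each of two replicates, scored against plate mean and spread of sample wells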;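 also: positive z means more ATP and so rescue of galactose-driven cybrid death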). Particulars: complex I mutant cybrid cells, 72 h, stronger effect = higher value.
A short description of assay [6]: LFS_MB_P medulloblastoma growth inhibition, cell-based, chromothripsis tumors, cisplatin or BGB combos (AID 1671449; in the data active = inhibition above about 80%;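 also: cells exposed for 96 hours; 0% = vehicle DMSO and 100% = killing by high DMSO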). Particulars: LFS_MB_P medulloblastoma cells.
Assay [7] can be described thus: HDN33 neuroblastoma growth inhibition, cell-based, chromothripsis tumors, cisplatin or BGB combos (AID 1671450; in the data active = inhibition above about 80%;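 also: cells exposed to compound for four days; 0% = vehicle DMSO and 100% = cell killing by high DMSO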). The conditions noted are these: HDN33 neuroblastoma cells, stronger effect = higher value.
A short description of assay [8]: ICB984 medulloblastoma cell growth inhibition, synergistic combos for chromothripsis tumors, cisplatin or BGB combos (AID 1671451; call rule not given here;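 also: cells exposed for 96 hours before readout; 0% = vehicle DMSO and 100% = killing by high DMSO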). The conditions noted are these: ICB984 medulloblastoma cells, drug combinations, stronger effect = higher value.
Assay [9] in a line: LFS_MB_1R medulloblastoma cell growth inhibition, synergistic combos for chromothripsis tumors, cisplatin or BGB combos (AID 1671452; in the data active = inhibition above about 80%;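 also: cells exposed for 96 hours before readout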). Particulars: LFS_MB_1R medulloblastoma cells, stronger effect = higher value.
Assay [10] is described as follows: HTB85 osteosarcoma cell growth inhibition, synergistic combos for chromothripsis tumors, BGB or cisplatin IC20 combos (AID 1671453; in the data active = inhibition above about 80%;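 also: cells exposed for 96 hours before readout; 0% = vehicle DMSO and 100% = high DMSO killing control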). The conditions noted are these: HTB85 osteosarcoma cells, drug combinations, stronger effect = higher value.
Assay [11] can be described thus: CRL2098 osteosarcoma cell growth inhibition, synergistic combos for chromothripsis tumors, BGB or cisplatin IC20 combos (AID 1671454; in the data active = inhibition above about 80%;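 also: cells exposed for 96 h before readout; 0% = vehicle DMSO and 100% = killing by high DMSO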). Particulars: CRL2098 osteosarcoma cells, drug combinations, stronger effect = higher value.
Assay [12] in a line: HD-MB03 medulloblastoma cell growth inhibition, synergistic combos for chromothripsis tumors, BGB or cisplatin IC20 combos (AID 1671455; in the data active = inhibition above about 83%;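 also: 0% = vehicle DMSO and 100% = high DMSO as cytotoxic control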). The conditions noted are these: HD-MB03 medulloblastoma cells, stronger effect = higher value.
[13] abbreviates: stronger effect = lower value, cell number ratio, induced over uninduced.
Setting [14] is: measured here: relative caspase fold change +Dox/-Dox.
The mark [15] stands for this setting: measured here: total cells with miR-34 induction, stronger effect = lower value.
Where [16] appears, read: measured here: total cells without miR-34 induction.
[17] abbreviates: MELAS cybrid survival, CellTiter-Glo 48 h, stronger effect = higher value.
The mark [18] stands for this setting: Rieske KO mouse fibroblast survival, CellTiter-Glo 72 h.
[19] abbreviates: measured here: combination with BGB IC40, at 0.05 µM.

“And” between values parts separate entries of the source, which are not always exact repeats. Identical values can stand only once. More than one record can exist for a structure, and the calls need not agree. The source made the active and inactive calls.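 The calls were made as follows, unless noted: active = compounds whose cell count with miR-34 switched on is under 0.7 times the count with it off; inactive = the rest.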

Usually inhibition stands for the drop in the measured response relative to a control, in per cent.

Sequence of Mitogen-activated protein kinase 7 (Homo sapiens) (Q13164 whole entry, looked up, the tested form may be a part): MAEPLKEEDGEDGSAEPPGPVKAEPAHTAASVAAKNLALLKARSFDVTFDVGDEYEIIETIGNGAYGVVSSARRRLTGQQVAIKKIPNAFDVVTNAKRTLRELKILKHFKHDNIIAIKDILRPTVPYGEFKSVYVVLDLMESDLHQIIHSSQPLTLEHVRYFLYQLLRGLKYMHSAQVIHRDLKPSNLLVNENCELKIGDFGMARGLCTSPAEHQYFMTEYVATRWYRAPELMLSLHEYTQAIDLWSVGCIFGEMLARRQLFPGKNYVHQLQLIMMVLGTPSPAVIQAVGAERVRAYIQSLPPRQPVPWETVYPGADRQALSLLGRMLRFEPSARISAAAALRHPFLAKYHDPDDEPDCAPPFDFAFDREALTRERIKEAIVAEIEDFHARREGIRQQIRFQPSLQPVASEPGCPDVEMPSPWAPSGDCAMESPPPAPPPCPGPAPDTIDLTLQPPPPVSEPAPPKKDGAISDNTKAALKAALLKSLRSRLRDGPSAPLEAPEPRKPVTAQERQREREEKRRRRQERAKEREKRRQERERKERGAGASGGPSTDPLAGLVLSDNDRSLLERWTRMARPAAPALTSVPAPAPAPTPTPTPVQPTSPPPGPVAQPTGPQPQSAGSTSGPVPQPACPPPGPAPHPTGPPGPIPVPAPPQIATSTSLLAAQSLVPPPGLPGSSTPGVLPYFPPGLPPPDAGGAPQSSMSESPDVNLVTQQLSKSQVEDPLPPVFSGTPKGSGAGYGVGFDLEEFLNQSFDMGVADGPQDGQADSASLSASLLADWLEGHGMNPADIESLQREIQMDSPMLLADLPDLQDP

Regarding `COc1cc(C(=O)NCc2ccc(OCCN(C)C)cc2)cc(OC)c1OC`, the fold change in assay [1] (setting [13]) was 0.938 (inactive) and 0.925 (inactive) and 0.912 (inactive); in assay [1] (setting [14]), 0.8 and 0.443 and 2.44. The cell count was 8110 and 8000 and 11800 in assay [1] (setting [15]); 8650 and 12900 in assay [1] (setting [16]). In addition, the z-score in assay [2] (setting [17]) is 3.55 (active) and 0.307 (inactive); in assay [2] (setting [18]), -0.723 and -0.201; in [5], 0.17 (inactive). Besides, the remaining NAD in assay [3] was 10 nM (inactive). For the same compound, in [4], the luciferase signal was 48 AU (inactive).

With `CC(=O)Nc1ccc(CC(=O)O)cc1`, the fold change in [1] (setting [13]) is 0.951 (inactive); in [1] (setting [14]), 1.68. Further, the results for the cell count in assay [1] (setting [15]) and in assay [1] (setting [16]) were 9700 and 10200, respectively. For the same compound, the figures for the z-score in [2] (setting [17]), in [2] (setting [18]) and in assay [5] were -0.406 (inactive), -0.418 and 0.87 (inactive), respectively. Further, the remaining NAD in assay [3] was 10 nM (inactive).

As to `CN1CCCCC1CCN1c2ccccc2Sc2ccc(S(C)=O)cc21` (centres undefined), the fold change is 0.812 (inactive) and 0.898 (inactive) and 0.879 (inactive) in assay [1] (setting [13]); 1.32 and 2.22 and 1.93 in assay [1] (setting [14]). In addition, the cell count in [1] (setting [15]) was 7930 and 7130 and 7860; in assay [1] (setting [16]) it was 9770 and 7940 and 8940. Moreover, the z-score in [2] (setting [17]) was 0.0731 (inactive) and 0.00466 (inactive); in [2] (setting [18]) it was -0.192 and -0.653; in assay [5] it was 0.175 (inactive) and 0.14 (inactive). The remaining NAD in assay [3] is 10 nM (inactive).

As to `C[C@H]1COc2c(C3(N)CC3)c(F)cc3c(=O)c(C(=O)O)cn1c23`, the fold change in assay [1] (setting [13]) was 0.94 (inactive) and 0.878 (inactive); in assay [1] (setting [14]), 0.784 and 0.738. Besides, the cell count in assay [1] (setting [15]) was 8060 and 10100; in assay [1] (setting [16]), 8570 and 11500. In addition, the z-score in [2] (setting [17]) is 0.246 (inactive); in assay [2] (setting [18]), -0.0845; in [5] it was 0.735 (inactive). Also, the remaining NAD in assay [3] is 10 nM (inactive). Moreover, the inhibition was -4.46% (inactive) in assay [6] (at 0.5 µM, stronger effect = higher value); -13% in assay [6] (measured here: combination with BGB IC20, at 0.005 µM); -17.8% in [6] (measured here: combination with BGB IC40, at 0.005 µM); -33.8% in assay [6] (setting [19]); -7.85% in assay [6] (measured here: combination with cisplatin, at 0.5 µM, stronger effect = higher value); -33.3% in assay [6] (measured here: combination with cisplatin, at 5 µM, stronger effect = higher value). Besides, the inhibition was -18.1% in assay [7] (BGB combo, at 5 µM); -10.4% (inactive) in assay [7] (at 0.5 µM); -7.06% in assay [7] (cisplatin combo, at 5 µM); -22.3% in [7] (measured here: with BGB IC20 combination, at 0.5 µM); -3.47% in [7] (measured here: with cisplatin IC20 combination, at 0.5 µM); -13.5% in assay [7] (single agent, at 5 µM). Besides, the inhibition in [8] (BGB IC20 combo, at 0.005 µM) is -21.1%; in assay [8] (BGB IC40 combo, at 0.005 µM) it was 4.03%; in [8] (BGB IC40 combo, at 0.05 µM), -27.4%; in assay [8] (at 0.5 µM), -17.9% (inactive); in assay [8] (cisplatin combo, at 0.05 µM) it was -30.9%; in assay [8] (cisplatin combo, at 0.5 µM) it was -13.3%. Besides, the inhibition in [8] (cisplatin combo, at 5 µM) is -41.9%; in assay [8] (measured here: 5 uM single agent, at 5 µM), -29.9%; in [9] (at 0.5 µM) it was -26.1% (inactive); in [9] (setting [19]), -41.4%; in assay [9] (measured here: combination with cisplatin, at 0.5 µM), -26.2%; in assay [9] (measured here: combination with cisplatin, at 5 µM) it was -29.7%. The inhibition is -9.68% (inactive) in [10] (at 0.5 µM); -30.1% in assay [10] (measured here: with BGB IC20, at 0.5 µM); -48.1% in assay [10] (measured here: with BGB IC20, at 5 µM); -17.4% in [10] (measured here: with cisplatin IC20, at 0.5 µM); -41% in assay [10] (measured here: with cisplatin IC20, at 5 µM); 3.14% in [10] (single agent, at 5 µM). The inhibition in [11] (at 0.5 µM) was -44.1% (inactive); in [11] (measured here: combination with BGB at IC20, at 0.5 µM), -27.6%; in [11] (measured here: combination with cisplatin at IC20, at 0.5 µM) it was -41.6%; in assay [12] (at 0.5 µM), -8.87% (inactive); in assay [12] (measured here: combo with BGB at IC20, at 0.5 µM), -6%; in assay [12] (measured here: combo with cisplatin at IC20, at 0.5 µM), -11.8%.

The values are drawn from PubChem BioAssay.
